# Measured values from PubChem BioAssay AID504408 (Broad Institute, 2011).
# The whole screen tested about 300,000 compounds, of which about 5,200 (1.7%) were called active.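 The calls were made as follows: active = mean replicate activation of at least 50% with a set share of replicates each reaching 50%; inconclusive = only one of those two conditions met; inactive = mean below 50% and too few replicates reaching it.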 What follows is part of a selection rich in actives, with near analogues and random picks from the rest.
# Test: HSF-1 response element luciferase induction – NIH3T3-HGL cells, MG132 stress, luminescence, single point, primary screen (AID 504408);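 also: 0% = median of the neutral control wells and 100% = twice that signal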
# Conditions: NIH3T3-HGL HSF-1 luciferase reporter, MG132, 8 h; at 9 µM; stronger effect = higher value; 100% = twice DMSO control signal
row,SMILES,activation
1,COc1cc(NC(=O)c2cc([N+](=O)[O-])ccc2Br)ccc1NC(=O)c1ccco1,111% (active)
2,Cc1ccc(OCC(=O)Nc2nnc(-c3ccco3)s2)cc1,2.22% (inactive)
3,CC(=O)Nc1ccc(/C=C/C(=O)c2ccccc2)cc1,30.2% (inactive)
4,O=C(N/N=C/c1cc(Br)c(O)c([N+](=O)[O-])c1)C(O)(c1ccccc1)c1ccccc1,3.81% (inactive)
5,O=C(CCCN1C(=O)/C(=C\c2ccco2)SC1=S)Nc1cccc2ccccc12,14.2% (inactive)
6,Cc1ccc(Nc2nc(-c3ccc(O)cc3O)cs2)nc1,-44.2% (inactive)
7,CCc1cc(C(c2ccccc2OC)N2CCOCC2)c(NC(=O)c2ccccc2)s1 (stereo not given),68.8% (active)
8,CCN1C(=O)[C@@H]2[C@@H](c3ccc(-c4cccc(Cl)c4)cc3)N3CCC[C@@]3(C(=O)OC)[C@@H]2C1=O,15% (inactive)
9,O=[N+]([O-])C(=c1ccc2c(c1)N1C3=C(CCCC3)CC3CCCCC31N=2)[N+](=O)[O-] (stereo not given),74.2% (active)
10,COc1ccc(C2CC(c3cccs3)=NN2C(=O)CCC(=O)O)cc1OC (stereo not given),-17.8% (inactive)
11,CCOc1ccc(NC(=O)CSc2nc3ccccc3c(=O)n2Cc2cccs2)cc1,-10.7% (inactive)
12,O=C(NC1CCCCCC1)c1cccnc1Sc1ccc(Cl)cc1,-8.73% (inactive)
13,Brc1ccccc1C1N=C(c2ccccc2)NO1 (stereo not given),9.38% (inactive)
14,CC(=O)CC[C@@H](C)O[C@@H]1OC(C)[C@H](O)CC1O (stereo not given in full),-8.11% (inactive)
15,CC(=O)Nc1ccc(Nc2nc3c(S(=O)(=O)c4ccc(C)c(C)c4)nnn3c3ccccc23)cc1,74.4% (active)
16,CC(OC(=O)CCC(=O)c1ccccc1)C(=O)Nc1ccc(F)cc1 (stereo not given),-12.9% (inactive)
17,CCOC(=O)C1=C(C)N=c2s/c(=C\C(=O)OC)c(=O)n2C1c1ccc(OC)cc1 (stereo not given),61.6% (active)
18,COc1ccc(/C=C(\C#N)c2c[nH]c3ccccc23)cc1,69.3% (active)
19,Cc1nc(-c2ccccc2)sc1C(=O)/C=C/N(C)C,-1.43% (inactive)
20,Cc1cccc(OC(=O)c2sc3ncn(C)c(=O)c3c2C)c1,17.3% (inactive)
21,CCOc1ncccc1C(=O)NNC(=O)c1cccc(S(=O)(=O)Nc2ccccc2OC)c1,-1.67% (inactive)
22,Cc1n[nH]c(=O)c2c(NC(=O)CSc3ccccc3F)oc(C)c12,6.59% (inactive)
23,COc1cccc(CNC(=O)C(=O)NCCC2CCCCN2S(=O)(=O)c2ccc(C)cc2)c1 (stereo not given),-8.41% (inactive)
24,O=C(C(Cl)Cl)N1CCN(c2ccccn2)CC1,3.47% (inactive)

row,SMILES,activation
1,Cc1ccc(S(=O)(=O)N(C)C)cc1NC(=O)COC(=O)c1c(C)noc1C,63.2% (active)
2,C/C(CCC(=O)OC[C@H]1O[C@H](C#Cc2ccccc2)C=C[C@@H]1Oc1ccc(C)cc1)=N\OC[C@@H](O)[C@H]1O[C@@H]2OC(C)(C)O[C@@H]2[C@H]1O,61.7% (active)
3,O=C(COC(=O)Cn1[nH]c(=O)c2ccccc2c1=O)Nc1c(Cl)cccc1C(F)(F)F,-2.68% (inactive)
4,CC1CCCCC1NC(=O)/C(C#N)=C/C=C/c1ccccc1[N+](=O)[O-] (stereo not given),53.4% (active)
5,COc1ccc(-c2nc3ccccc3c(=O)n2CCc2ccc(O)cc2)cc1,29.5% (inactive)
6,Cc1nc2ccccc2cc1C(=O)N/N=C/c1ccc([N+](=O)[O-])cc1,10.7% (inactive)
7,CSc1nc2ccc(NC(=O)c3c(F)cccc3F)cc2s1,59.4% (active)
8,Cc1ccc(Cc2nnc(SCC(=O)Nc3ccc(C)cc3C)[nH]c2=O)cc1,0.586% (inactive)
9,CCOC(=O)C1=C(CN2CCc3ccccc32)NC(=O)NC1c1ccc(Cl)cc1 (stereo not given),58.6% (active)
10,COc1cc2ccccc2cc1C(=O)N1CCOCC1,-5.8% (inactive)
11,CCc1cc(C(N)=O)c(NC(=O)c2ccc(OC)cc2)s1,15.1% (inactive)
12,O=C(NCc1ccccc1Cl)C(=O)NCC1CCCN1S(=O)(=O)c1cccs1 (stereo not given),4.38% (inactive)
13,O=C(COC(=O)c1cnccn1)Nc1ccc(Cl)cc1C(F)(F)F,-12.3% (inactive)
14,Cc1cc(C)c(C)c(S(=O)(=O)Nc2cccnc2)c1C,-8.55% (inactive)
15,COc1ccc(C(=O)c2c3ccc([N+](=O)[O-])cc3[n+]([O-])n2CCCN)cc1,11.6% (inactive)
16,CCOC(=O)c1c(NC(=O)C2CC=CCC2C(=O)O)sc(C)c1CC (stereo not given),-15% (inactive)
17,S=C(NCc1ccc(Cl)cc1)NC1CCCCC1,18.1% (inactive)
18,CN(C)CCCNC(=O)/C=C/c1ccc(OCc2c(F)cccc2Cl)cc1,-16.4% (inactive)
19,O=C(Oc1ccc(-c2nnco2)cc1)c1ccc(F)c(S(=O)(=O)N2CCOCC2)c1,12.4% (inactive)
20,COc1cccc(N2CC(NS(=O)(=O)c3cccs3)CC2=O)c1 (stereo not given),2.81% (inactive)
21,COc1cccc(NC(=S)NCc2ccco2)c1,19.7% (inactive)
22,O=C(C(=O)N1CCc2ccccc2C1)N1CCc2ccccc2C1,2.97% (inactive)
23,Cc1ccc(S(=O)(=O)n2cccc2CO)cc1,3.66% (inactive)
24,COc1ccc(-c2c3c(=O)n(C)c(=O)n(C)c3cn2NC(C)=O)cc1,-5.15% (inactive)

row,SMILES,activation
1,COc1ccccc1CCC(=O)OCC(=O)N1CCN(S(=O)(=O)c2ccc(C)cc2C)CC1,25.7% (inactive)
2,CCOC(=O)c1cnc(-c2ccccc2)nc1Oc1ccc(C)cc1,88.3% (active)
3,COCCn1c(SCC(=O)Nc2ccccc2F)nc2c(c1=O)SCC2,54.8% (active)
4,Cc1ccc(S(=O)(=O)N2CCCCC2)cc1C(=O)N(C)CC(=O)Nc1cccc(F)c1,5.46% (inactive)
5,O=C(Nn1c(-c2ccccc2)nc2ccccc2c1=O)c1ccc([N+](=O)[O-])cc1,19.1% (inactive)
6,Cc1ccc(S(=O)(=O)N(CC(=O)N2CCc3ccccc3C2)c2cccc(Cl)c2)cc1,13% (inactive)
7,O=S(=O)(Nc1ccc(O)c2ccccc12)c1ccc(OC(F)(F)F)cc1,-68.7% (inactive)
8,Cc1ccc(-n2cc3ccc([N+](=O)[O-])cc3n2)cc1,59.2% (active)
9,CC1CCC(NC(=O)C2c3ccccc3C(=O)N2Cc2ccc3c(c2)OCO3)CC1 (stereo not given),-8.55% (inactive)
10,O=C(CSc1nc2nccnc2c(=O)n1Cc1cccs1)Nc1ccccc1F,77.1% (active)
11,COc1ccc2c(Cl)c(C(=O)NCc3ccco3)sc2c1,59.8% (active)
12,COc1ccccc1N1CCN(S(=O)(=O)c2ccc(Cl)cc2)CC1,4.97% (inactive)
13,O=C(COC(=O)c1ccccc1SCC(=O)N1CCCC1)Nc1ccccc1OC(F)F,5.14% (inactive)
14,CCOC(=O)C1C(=O)NC(N2CCN(c3ccccc3)CC2)=NC1c1ccco1 (stereo not given),-4.78% (inactive)
15,CN1CCN(S(=O)(=O)c2ccc(Nc3ccc(F)cc3)nc2)CC1,-7% (inactive)
16,Cc1ccc(C(=O)OCc2nc(N)nc(Nc3ccccc3C)n2)cc1,-1.52% (inactive)
17,Clc1ccc(Nc2ccc3ccccc3n2)cc1,5.69% (inactive)
18,Cc1ccc(OC(=O)c2cc3ccccc3o2)cc1,5.61% (inactive)
19,Cc1cc(C(=O)N/N=C\C(Br)=C\c2ccccc2)c(C)o1,112% (active)
20,CCCCOc1ccc(-c2ncc(C(=O)OCC)c(N)n2)cc1,23.3% (inactive)
21,CC1CCN(C(=O)c2cccc(S(=O)(=O)N3CCCc4ccccc43)c2)CC1,9.01% (inactive)
22,CN(c1cccc(NC(=O)c2ccc(CN3CCc4ccccc4C3)cc2)c1)S(C)(=O)=O,21.2% (inactive)
23,Cc1ccc(N(Cc2ccc(C(=O)Nc3ccccc3C(=O)NCc3ccco3)cc2)S(C)(=O)=O)cc1C,87.4% (active)
24,O=C(NCCNc1ccc([N+](=O)[O-])cc1Cl)c1ccccc1F,18.7% (inactive)

row,SMILES,activation
1,Cc1ccc(C(=O)/C=C/Nc2ccc(S(=O)(=O)Nc3onc(C)c3C)cc2)cc1,2.18% (inactive)
2,COc1ccc(-c2cc(C(=O)n3cnc4ccccc43)c3ccccc3n2)cc1,-1.65% (inactive)
3,CCC(=O)Nc1ccc(C(=O)Nc2cc(C)on2)cc1,11.5% (inactive)
4,CCOC(=O)N1CCN(C(=O)COc2ccc3oc4c(c3c2)CCCC4)CC1,-4.2% (inactive)
5,C=CCN1C(=O)C(Cc2cccc(Cl)c2)S/C1=N/N=C/c1ccco1 (stereo not given),23.1% (inactive)
6,COc1ccc(C2CC(c3cccs3)=NN2c2ccc(F)cc2)cc1OC (stereo not given),22.9% (inactive)
7,CCCN(CCC)c1nc2c(C)cccn2c(=O)c1/C=C1/SC(=S)N(Cc2ccco2)C1=O,99% (active)
8,Cn1c(=O)c([N+](=O)[O-])c(Oc2ccccc2)c2ccccc21,6.27% (inactive)
9,Cc1cc(/C=N/Nc2ccc([N+](=O)[O-])cn2)c(C)n1-c1cccc(C(=O)O)c1,2.82% (inactive)
10,COc1ccc(C(=O)Oc2ccc(-c3nnco3)cc2)cc1S(=O)(=O)N1CCOCC1,7.88% (inactive)
11,COc1ccc(C(=O)Nc2ccccc2C(=O)NCc2ccco2)cc1,10.2% (inactive)
12,Cc1ccc(C(=O)OCC(=O)N2CC(C)CC(C)C2)cc1S(=O)(=O)N1CCCCC1 (stereo not given),1.62% (inactive)
13,O=C(CCCN=C1NS(=O)(=O)c2ccccc21)OCC(=O)c1ccc(F)c(F)c1,-1.2% (inactive)
14,CC(=O)c1ccc(S(=O)(=O)NC2CC(=O)N(c3ccc4c(c3)OCCO4)C2)cc1 (stereo not given),8.08% (inactive)
15,Cc1nn(C)cc1/C=N/NC(=O)c1sc2ccccc2c1Cl,3.1% (inactive)
16,CCN(CC)CCn1c2c(c(SCC(=O)Nc3nc4ccccc4s3)nc1=O)CCCC2,-7.63% (inactive)
17,CCOc1ccc(CCNC(=O)COC(=O)c2c(OC)cccc2OC)cc1OCC,-2.88% (inactive)
18,CCOc1ccc(S(=O)(=O)N2CCC(C(=O)OCc3ccc(OC)cc3)CC2)cc1,10.2% (inactive)
19,O=c1c(-c2cccc(Cl)c2)c[nH]n1-c1ccccc1,7.2% (inactive)
20,O=C(c1ccc[nH]c1=S)N1CCN(S(=O)(=O)c2ccc(Br)cc2Cl)CC1,58% (active)
21,O=c1[nH]c(CSc2ncc(-c3ccc(F)cc3)n2Cc2ccco2)nc2ccccc12,41.8% (inactive)
22,CCOC(=O)c1cc(C(C)C)sc1NC(=O)COC(=O)c1nccnc1N,-14.3% (inactive)
23,CCN(CC(=O)Nc1cccc(S(=O)(=O)N2CCCCC2)c1)Cc1ccccc1,0.93% (inactive)
